Sampled rows, rich in hits. Any-hit rate of the full collection: about 7%.
S2 tox: Viability Counterscreen for Primary qHTS for Inhibitors of ATXN expression. 400,000 compounds, 0.49% hits. AID 651635, 2014. Potency, µM (series often up to 56.7 µM), actives largely listed as cytotoxic. S2 cells (HEK-293 line with an ATXN2-luciferase reporter) viability, CellTiter-Fluor protease fluorescence, 24 h; note: potency is the fitted concentration of half-maximal effect; nearly all actives have a fitted effect of over 40% in size
Integrin act MD: qHTS for Activators of Integrin-Mediated Alleviation for Muscular Dystrophy; Potency, µM (doses to about 38.3 µM), for the others: top-dose activation, hits mostly activators; 350,000 compounds, 0.064% hits; alpha7betagal myoblasts, beta-gal FDG fluorescence, 48 h;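 note: potency is the fitted concentration of half-maximal effect; 100% = response of the positive control SU9516; nearly all actives have a fitted effect of over 60% in size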
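alpha7betagal+/- myoblasts (passage 13, 250/well) treated 48 h at 37C with compounds at 1:260 dilution of DMSO stock. Lysed, then beta-galactosidase activity read as FDG fluorescence (ex 480/em 540) after 30 min, with pre-read for autofluorescence.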
D3 ag: qHTS of D3 Dopamine Receptor Agonist: qHTS; D(3) dopamine receptor (Homo sapiens), P35462; D3R DiscoveRx beta-arrestin cells, luminescence, 90 min; max activation, %; 410,000 compounds, 0.58% hits; AID 652048, 2013; in the data active = max activation above about 30%; note: 0% is about no effect
Target sequence (P35462 whole entry, looked up): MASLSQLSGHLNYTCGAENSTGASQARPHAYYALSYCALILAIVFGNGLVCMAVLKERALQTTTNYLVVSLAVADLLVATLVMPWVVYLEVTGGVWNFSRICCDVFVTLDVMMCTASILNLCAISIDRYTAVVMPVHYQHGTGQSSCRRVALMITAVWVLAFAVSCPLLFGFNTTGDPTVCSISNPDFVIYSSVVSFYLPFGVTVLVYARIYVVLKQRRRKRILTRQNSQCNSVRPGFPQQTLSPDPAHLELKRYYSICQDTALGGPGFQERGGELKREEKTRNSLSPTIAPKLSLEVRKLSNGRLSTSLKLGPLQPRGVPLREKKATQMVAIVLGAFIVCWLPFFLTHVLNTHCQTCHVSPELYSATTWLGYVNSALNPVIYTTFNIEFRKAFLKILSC
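Cells at 1500/well, incubated overnight, then treated with pinned compounds (dopamine as control) for 90 min at 37 degrees C. DiscoveRx reagent added for 30 - 60 minutes at room temperature; luminescence read.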
ATXN2 expr inh: Primary qHTS for Inhibitors of ATXN expression. HEK-293 ATXN2-luciferase reporter, luminescence, 24 h. Potency, µM (doses to about 57 µM), without a hit: at the highest dose activity change, negative = inhibition, usual class: inhibitors. 360,000 compounds, 0.72% hits; note: potency is the fitted concentration of half-maximal effect; % is set by controls: 0 for no effect and ±100 for the full control effect; nearly all actives have a fitted effect of over 55% in size
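qHTS (up to 57 uM final) was run with 24 h compound exposure of reporter cells at 37 °C. Each well was multiplexed: SteadyGlo luminescence measured ATXN2-luciferase expression after a fluorogenic Gly-Phe-AFC viability readout (25 uM final).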
IL-1B inflam inh: qHTS for Inhibitors of Inflammasome Signaling: IL-1-beta AlphaLISA Primary Screen; THP-1 LPS/ATP IL-1B secretion, AlphaLISA, 16 h; hits give low values; activity change, % at 57.5 µM; 360,000 compounds, 4.7% hits; in the data active = activity change below about -50%; inconclusive = mostly about -30% to -49%; note: % is set by controls: 0 for no effect and ±100 for the full control effect
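THP-1 cells pretreated 1 hr with compounds (up to 57.5 uM final), then stimulated with LPS (250 ng/mL final) plus ATP (1.25 mM final); secreted IL-1B measured by AlphaLISA after 16 hr, decreased signal indicating inhibition.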
DRD3 antagonist: qHTS of D3 Dopamine Receptor Antagonist: qHTS. D3R cells, DiscoveRx beta-arrestin luminescence, antagonist mode; hits give low values. max response, negative = inhibition, %. 360,000 compounds, 2.5% hits; in the data active = max response below about -50%; inconclusive = no clear call, values can overlap the other calls; note: % is set by controls: 0 for no effect and ±100 for the full control effect
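Cells plated overnight at 1500 cells/well, then exposed to library compounds with dopamine controls for 90 minutes at 37 degrees C. DiscoveRx reagent added for 30–60 minutes at room temperature; luminescence read, quantitative HTS format.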
Starred values were filed as active, the others as inactive; i = inactive; ? = inconclusive; nt = no result given; [ ] = dose if it differs, or a comment. Unless noted, calls come from the whole dose curve; as a rule, active = well fitted curve in the direction sought with a large enough effect; inconclusive = small, poorly fitted or top-dose-only effect, or another doubt; inactive = no such curve, though single readings can be large; an effect the other way counts as inactive or inconclusive.

SMILES	S2 tox	Integrin act MD	D3 ag	ATXN2 expr inh	IL-1B inflam inh	DRD3 antagonist
CCc1c(C)sc2nc(C(C)C)nc(SCC(=O)N3CCc4ccccc4C3)c12	?	0%	50*	-25%	-67*	58
CC1=NN(c2ccc([N+](=O)[O-])cc2)C(=O)/C1=C\N(C)C	i	14%	-12	11%	-6	-57*
CCCCCCCCCC[n+]1cccc2c3ccccc3ccc21	?	?	1	0.67µM*	0	12
COc1cc(NC(=O)CN2CCCCCC2)cc(OC)c1	i	0%	-31	-16%	11	-9
O=C(CN1CCCCC1)N1CCc2ccccc21	i	-25%	-23	-11%	-2	-86*
COc1cc2cc(C(=O)N/N=C/c3ccc(F)cc3)[nH]c2cc1OC	i	-32%	-4	4%	-11	1
CSc1nn(CC(=O)Nc2ccccc2F)c(N)c1S(=O)(=O)c1ccccc1	i	nt	-3	3%	nt	nt
CCO[C@@H]1OC(C(=O)N2CCOCC2)=C[C@H](c2ccc(Br)cc2)[C@H]1CCCO	i	1%	-17	-4%	20	9
CCCc1c(O)nc(SCCN(CCC)CCC)[nH]c1=O	i	-1%[7.66 µM]	2	0%	-3	-13
CCN(CC)C(=O)[C@H]1C[C@H](CC(=O)NCCCN(C)C)C(=O)N2CCc3c([nH]c4ccc(Cl)cc34)[C@]12C	i	-18%	-20	0%	-52*	-17
CN(C)CCCN(C(=O)c1ccc(S(=O)(=O)N2CCCC2)cc1)c1nc2ccc(Br)cc2s1	i	-66%	-12	?	-52*	-5
COc1ccc(OC)c(NC(=O)c2c(NCc3ccc(OC)c(OC)c3)sc3c2CCC3)c1	nt	nt	6	?	nt	nt
CCc1ccccc1NC(=O)CC(=O)Nc1ccccc1CC	i	3%	4	-1%	18	19
CC(C)c1ccc(NC(=O)COC(=O)CSc2nnc(N)s2)cc1	i	6%	-6	3%	6	-22
COc1cc(CC(=O)OCC(=O)N2CC(=O)Nc3ccccc32)cc(OC)c1OC	i	11%	-1	nt	0	-13
COc1ccc(/C=C\C(=O)NCc2ccc3[nH]c(C)cc3c2)cc1OC	i	-8%	2	28%	-18	-9
COc1ccc(CN(CC(=O)NCCc2ccccc2)C(=O)CCC(=O)Nc2ccccn2)cc1	i	-11%	4	-4%	-5	-1
O=C(O)C1=C[C@@H](C2CC2)C[C@@H](OCCCCO)O1	i	?	16	9%	0	9
COc1ccccc1NS(=O)(=O)c1ccc(C)c(C(=O)NC2CCN(Cc3ccccc3)CC2)c1	i	-9%	-13	-23%	-57*	?
S=c1[nH]nc(-c2ccncc2)n1/N=C/C(Cl)=C\c1ccccc1	i	-62%	3	nt	-63*	-2
Cc1ccc2cc(CN(CC3CCCO3)C(=S)Nc3ccccc3)c(=O)[nH]c2c1C (stereo not drawn)	i	-10%	-8	15%	-53*	17
CCN(CC)CCOc1ccc(C=NNc2nc3c([nH]2)c(=O)n(C)c(=O)n3C)cc1	i	?	-7	6%	-9	0
c1ccc(-c2ccccn2)nc1	i	nt	13	-6%	17	-12
O=C1c2ccccc2C(=O)C1c1ccncc1	i	21%	-5	-27%	-21	-11
CC(C)n1c(CN(C)c2ccccc2)nc2ccccc21	i	-12%	-4	-14%	-8	-16
SMILES	S2 tox	Integrin act MD	D3 ag	ATXN2 expr inh	IL-1B inflam inh	DRD3 antagonist
CC(C)(C)c1ccc(OCCCNC2CCCC2)cc1	i	-59%	-20	?	-67*	?
C[n+]1c(-c2ccccc2)sc([S-])c1-c1ccccc1	i	-40%	11	-13%	7	-19
C[C@H](CCC(=O)OCc1cn(CC(=O)c2ccc(O)cc2)nn1)C1CC[C@H]2[C@@H]3CC[C@@H]4C[C@H](O)CC[C@]4(C)[C@H]3C[C@H](O)[C@]12C (stereo partly drawn)	?	-6%	44*	?	0	37
Cc1cc(C)c2oc(-c3ccc(Cl)c(NC(=O)c4cccs4)c3)nc2c1	i	nt	-3	50%	nt	nt
CC(=O)Nc1ccc(-c2ccnc3c2CC(C)(C(=O)Nc2cccc(C(F)(F)F)c2)O3)cc1 (stereo not drawn)	?	nt	-2	?	-62*	0
CC(C)(CNC(=O)c1cc([N+](=O)[O-])ccc1N1CCC(Cc2ccccc2)CC1)N1CCOCC1	i	-23%	-8	-29%	-57*	-17
CC(C)(C)OC(=O)CC(S(=O)(=O)c1ccccc1)S(=O)(=O)c1ccccc1	?	-65%	-4	nt	-51*	-2
CCCCn1c(N)c(N(CC(C)C)C(=O)C2CC(=O)N(c3ccc4c(c3)OCCO4)C2)c(=O)[nH]c1=O (stereo not drawn)	i	11%	-8	7%	2	-55*
CC(=O)OCC(=O)[C@@]1(O)[C@H](OC(C)=O)C[C@H]2[C@@H]3CCC4=CC(=O)C=C[C@]4(C)[C@@]3(F)[C@@H](O)C[C@@]21C	i	nt	-27	-2%	nt	nt
CCOC(=O)CN1C(=O)CSc2ccc(S(=O)(=O)N3CCOCC3)cc21	i	-10%	2	3%	-7	0
CCCNC(=O)COC(=O)c1ccccc1C(=O)c1ccc(Cl)c([N+](=O)[O-])c1	?	-64%	-21	?	-103*	-101*
Cc1ccccc1NC(=S)NNc1ncc(C(F)(F)F)cc1Cl	i	3%	-16	-2%	-9	-93*
CC(=O)N(C1CC(C)C(C#N)(C#N)C1(C#N)C#N)N(C)C (stereo not drawn)	30µM*	-63%	-18	?	-112*	-71*
Cc1cc(NC(=O)CCS(=O)(=O)c2nc(-c3ccccc3)cc(C(F)(F)F)n2)no1	20µM*	-67%	-17	?	-121*	-25
Cc1cccc(N=Nc2ccc(O)c3ncccc23)c1	10µM*	-3%	-2	-28%	3	-101*
COC(=O)c1ccc(N=C2SCC(=O)N2C)cc1	i	6%	4	5%	-3	-9
O=C(COC(=O)c1ccc(Cl)nc1)NCc1ccc(F)cc1	i	4%	-8	3%	12	-50*
Nc1nc(N)c2nc(-c3cccc(O)c3)c(-c3cccc(O)c3)nc2n1	nt	nt	nt	24µM*	nt	nt
S=C(NCCc1ccc(Cl)cc1)NCc1ccccc1	i	14%	-20	-20%	44	?
